Shown are actives, neighbours in structure and some others; about 2.8% of the full set was active somewhere.
HIF-2a inh: HIF-2a reporter inhibitors, primary screen, luminescence, 786-0 RCC cells | hit rate 0.72% among 360,000 | 786-0 RCC cells HIF-2a reporter, luciferase luminescence, overnight | inhibition, % at 18.8 µM;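 active = inhibition of the luminescence signal of 40% or more relative to plate controls, in a single-dose primary screen at 18.75 µM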
CF NFkB block: inhibitors of PAF-induced NF-kB signaling, primary screen, cell-based, GFP fluorescence, uHTS. KKLEB NF-kB-GFP reporter, GFP fluorescence overnight. inhibition, % at 5 µM. hit rate 0.86% among 360,000. AID 588850, 2011;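 active = at least 50% inhibition at 5 µM, scaled per plate between neutral and stimulator controls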;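 note: PAF is a Pseudomonas aeruginosa culture filtrate used as stimulus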
Peg3 promoter: Peg3 promoter-driven luciferase inhibitors, primary screen, cell-based, HeLa, luciferase luminescence | HeLa PEG-Prom luciferase reporter, overnight | inhibition, % at 20 µM | hit rate 1.7% among 360,000 | AID 588405, 2011;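 active = inhibition of at least 50% at 20 µM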
Beta2AR agonist: beta2AR agonists driving receptor internalization, primary screen, cell-based, FAP fluorogen, flow cytometry; Beta-2 adrenergic receptor (Homo sapiens), P07550; Am2.2-beta2AR cells; response, % (test concentration not listed); hit rate 0.43% among 340,000;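 active = response above a set limit, near 3 SD of response in nonfluorescent compounds, cut at about 42% in these data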
Target sequence (P07550 whole entry, looked up): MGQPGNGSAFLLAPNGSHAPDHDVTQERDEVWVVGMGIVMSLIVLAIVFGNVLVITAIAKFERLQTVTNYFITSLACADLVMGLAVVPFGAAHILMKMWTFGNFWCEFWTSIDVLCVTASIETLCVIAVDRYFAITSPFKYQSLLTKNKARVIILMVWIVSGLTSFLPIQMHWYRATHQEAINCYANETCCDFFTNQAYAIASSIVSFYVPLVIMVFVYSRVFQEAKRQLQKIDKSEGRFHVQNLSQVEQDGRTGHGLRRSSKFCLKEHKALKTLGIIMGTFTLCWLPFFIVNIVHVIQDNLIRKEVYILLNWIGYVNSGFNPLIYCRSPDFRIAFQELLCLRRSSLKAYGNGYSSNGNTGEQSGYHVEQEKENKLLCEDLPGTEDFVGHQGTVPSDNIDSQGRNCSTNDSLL
KKLEB tox: cytotoxicity in KKLEB CF airway cells, primary screen, cytotoxicity control for CF NF-kB inhibitor project, cell-based, uHTS, fluorescence assay plates. activity change (cytotoxicity), % at 5 µM. KKLEB CF airway cells viability, ATPlite luminescence, overnight; stronger effect = lower value; cells stimulated with P. aeruginosa culture filtrate. hit rate 0.36% among 360,000;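 active = corrected activity change at or below -50% at 5 µM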
TRPM1 prom inh: inhibitors of MITF-dependent TRPM1 promoter reporter, primary screen, cell-based, SK-MEL-5, single point, luciferase. SK-MEL-5 TRPM1 promoter luciferase, 24 h. inhibition, % at 12.5 µM. hit rate 0.83% among 330,000;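 active = mean inhibition across replicates of 60% or more, whatever share of single replicates reaches that level; inconclusive = some that reach 60%, reason not given; inactive = mean inhibition across replicates below 60%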
Mdm2 MdmX conf: retested Mdm2-MdmX interaction blockers, confirmation, cell-based, luminescence, single concentration, set 2 | hit rate 99% among 740 | AID 504601, 2011 | SaOS-2 split-luciferase Mdm2/MdmX complementation | inhibition, % at 8 µM | shares compounds with HIF-2a inh;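 active = mean inhibition of the luminescence signal across two replicates at or above 26 percent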
HIF-2a conf: HIF-2a reporter inhibitor retest, confirmation, luminescence, 786-0 RCC cells; shares compounds with HIF-2a inh; HIF-2a luciferase reporter luminescence, overnight; inhibition, % at 18.8 µM; hit rate 56% among 1,800;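 active = mean inhibition across four replicates of at least 40 percent at the single tested concentration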
HIF-1a cs: HIF-1a luciferase reporter signal reduction – MiaPaCa-2 cells, single concentration, counter-screen for HIF-2a inhibitor project, confirmation | hit rate 72% among 1,800 | inhibition, % at 18.8 µM | shares compounds with HIF-2a inh | AID 651589, 2012 | MiaPaCa-2 HIF-1a luciferase reporter, desferoxamine, overnight;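 active = mean inhibition of the reporter signal across four replicates at the single tested dose of 50% or more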
Numbers stand for hits; n = inactive; u = inconclusive; x = no result given.

SMILES	HIF-2a inh	CF NFkB block	Peg3 promoter	Beta2AR agonist	KKLEB tox	TRPM1 prom inh	Mdm2 MdmX conf	HIF-2a conf	HIF-1a cs
NC(Cc1ccccc1)c1csc(NC(=O)c2cccc(OC(F)(F)F)c2)n1 (stereo not drawn)	65	n	99	x	n	x	x	n	106
CC(=O)n1c(-c2ccccc2)c(CO)c2ccccc21	n	n	n	n	n	n	x	x	x
O=[N+]([O-])c1cc(-c2ncccn2)c([N+](=O)[O-])s1	91.2	n	104.5	n	n	x	x	40.1	51.8
Cc1ccc(Cn2ccsc2=NC(=O)CCl)cc1	n	94	n	n	-92	n	103	x	x
O=S(CC(O)c1ccccc1)c1ccccc1 (stereo not drawn)	n	n	n	x	n	x	x	x	x
CC1(C(=O)NS(=O)(=O)c2cccc(OC(F)F)c2)CCN1C(=O)CC1CCCC1 (stereo not drawn)	n	n	n	x	n	x	x	x	x
CC(C(=O)N1CCN(Cc2ccccc2)CC1)c1ccc([N+](=O)[O-])cc1 (stereo not drawn)	n	n	n	n	n	n	x	x	x
CCOC(=O)c1c(NC(=O)c2c(-c3ccccc3)noc2C)sc(C)c1-c1ccccc1	n	n	n	n	n	n	102	x	x
COc1ccc(C(=O)N(Cc2ccco2)Cc2cccs2)c(O)c1	n	n	n	n	n	n	x	x	x
O=S1(=O)CC(N2CCN(CC3CC3)CC2)CN1Cc1ccc(F)cc1 (stereo not drawn)	n	n	n	x	n	x	x	x	x
CCc1ccc(NC(=O)c2nc(S(=O)(=O)Cc3ccccc3)ncc2Cl)cc1	94.9	91.3	100.7	52.2	-96.8	92.2	103.5	88.0	87.0
Oc1cccc2ccc(Nc3ccccn3)nc12	95	60	102	n	-67	86	103	79	105
COc1cccc(-c2cc(NC=O)c3ncc(-c4cccc(C(=O)NCCN(C)C)c4)n3c2)c1	n	n	n	x	n	x	x	x	x
COc1cccc(-c2cc(NC=O)c3ncc(-c4cc(OC)c(OC)c(OC)c4)n3c2)c1	n	n	n	x	n	x	x	x	x
COc1ccc(CNC(=O)COC(=O)CCCOc2ccc(Cl)cc2Cl)cc1	43	n	n	n	n	n	x	n	n
O=C(C(=O)N1CCN(CCN2CCOCC2)CC1)c1ccccc1	n	x	x	x	x	x	x	x	x
COC(=O)COc1ccc(S(=O)(=O)N2CCN(c3ccc(F)cc3)CC2)cc1	46	n	n	n	n	n	x	n	n
CCc1nnc(SCC(=O)Nc2ccc(NC(C)=O)cc2)n1-n1cccc1	n	n	n	n	n	n	x	x	x
COc1cc2sc(-c3ccccc3OC)c(-c3ccc(OCCN4CCOCC4)cc3)c2cc1OC	n	n	n	n	n	n	x	x	x
Cc1c(C(=O)NCC2CCCO2)oc2ccc(S(=O)(=O)N3CC(C)CC(C)C3)cc12 (stereo not drawn)	39	n	n	n	n	x	x	n	57
CCOC(=O)Cc1csc(NC(=S)NC(=O)c2ccccc2)n1	85	n	n	n	n	n	x	87	n
O=C(Nc1ccc2nc(-c3ccccc3)[nH]c2c1)c1ccco1	n	n	n	n	n	n	x	x	x
C[C@@H]1CN([C@@H](C)CO)C(=O)CCCn2nncc2CO[C@H]1CN(C)Cc1ccncc1	n	n	n	x	n	x	x	x	x
Cc1noc(C)c1C(=O)Nc1ccccc1C(=O)NCCc1ccccc1	n	n	n	n	n	n	x	x	x
CC(=O)OCC(=O)[C@@]1(O)CCC2C3CCC4=CC(=O)CCC4(C)C3C(=O)CC21C (stereo partly drawn)	n	n	n	n	n	n	x	x	x
SMILES	HIF-2a inh	CF NFkB block	Peg3 promoter	Beta2AR agonist	KKLEB tox	TRPM1 prom inh	Mdm2 MdmX conf	HIF-2a conf	HIF-1a cs
CCOC(=O)c1cc(-c2csc(-c3ccc(C(C)(C)C)cc3)n2)on1	57	n	n	n	n	n	x	58	n
COc1cc2c(cc1OC)C(c1ccccc1)N(C(=O)CCl)CC2 (stereo not drawn)	93	n	102	n	n	93	x	99	106
COc1ccc(C(=O)NCCNc2nc3cc(C)cc(C)c3cc2C#N)c(OC)c1	66	x	x	x	x	x	x	82	98
O=C(Nc1ccc(OC(F)(F)F)cc1)N1CCN(c2ccnc3cc(Cl)ccc23)CC1	43.4	n	n	n	n	n	x	n	n
CC1(C(=O)NS(=O)(=O)c2ccc(F)cc2F)CCN1C(=O)CC1CCCC1 (stereo not drawn)	n	n	n	x	n	x	x	x	x
Cn1c(=O)c2cc(NC(=O)Cc3ccccc3F)ccc2n1Cc1ccc(Cl)cc1	n	n	n	x	n	x	x	x	x
COc1ccc(CNC[C@@H](CCCCN(C)Cc2ccc(OC)cc2)N2C[C@H](c3ccccc3)N(CCc3ccc(Cl)c(Cl)c3)C(=O)C2=O)cc1	97	62	98	102	-95	96	103	x	x
Cc1cccnc1C(NC(=O)C1CCN(Cc2ccc(Oc3ccccc3)cc2)CC1)c1ccc(F)cc1 (stereo not drawn)	n	n	n	x	n	x	x	x	x
COc1ccccc1NC(=O)c1nc(S(=O)(=O)Cc2ccccc2)ncc1Cl	89.3	82.9	104.5	n	-85.3	90.7	101.5	82.5	104.1
Cc1ccc(NC2=C/C(=N\S(=O)(=O)c3cccs3)c3ccccc3C2=O)c(C)c1	71	96	111	64	-102	105	101	x	x
CCS(=O)(=O)c1ncc(Cl)c(C(=O)Nc2ccc(S(=O)(=O)N3CCC(C)CC3)cc2)n1	86.2	98.0	104.8	n	-105.4	97.2	102.7	99.2	102.7
COc1ccc(C(=O)Cn2c(C(=O)/C=C/c3ccccc3)nc3ccccc32)cc1	40	n	n	n	n	n	x	n	102
CCc1c(C)nc2c(Br)cccc2c1SCCC#N	n	n	n	n	n	n	x	x	x
CC(C)(C)c1ccc(-c2noc(CCC(=O)Nc3cccnc3)n2)cc1	92	n	n	n	n	79	x	96	n
COc1ccc(Cn2c(SCc3ccccc3C)nc3cc(OC)c(OC)cc3c2=N)cc1	96.2	n	102.0	n	n	84.3	x	n	106.6

Compound activity (PubChem)
